Source: PubChem BioAssay (NCI)
The panel holds about 79,000 compounds, 15% with a hit somewhere; the sample as a whole holds those more often. Calls of active or inactive are those of the source. No stated cut-off is given here; in the data, active means growth inhibition above about 70%; inactive means the rest.

Experiments:
[1] = NCI Yeast Anticancer Drug Screen. Data for the rad50 strain (AID 155);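 further: 0% = growth of vehicle-only cultures of the same strain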; details: S. cerevisiae rad50 strain growth inhibition; at 50.0 µM; stronger effect = higher value
Method in brief: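 Relative growth inhibition (compound vs vehicle) was measured in yeast with a defined repair-gene alteration.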

[2] = NCI Yeast Anticancer Drug Screen. Data for the mec2-1 strain (AID 157); details: S. cerevisiae mec2-1 strain, at 50.0 µM, stronger effect = higher value
Method in brief: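 Readout is yeast growth inhibition, normalised to vehicle-treated controls, in the mec2-1 strain exposed to compound.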

[3] = NCI Yeast Anticancer Drug Screen. Data for the sgs1 mgt1 strain (AID 161);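 further: 0% = growth of cultures given vehicle only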; details: S. cerevisiae sgs1 mgt1 strain, at 50.0 µM, stronger effect = higher value
Method in brief: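 Yeast cells carrying a defined DNA-repair defect were exposed to test compounds. Growth inhibition was measured relative to vehicle-treated controls.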

[4] = NCI Yeast Anticancer Drug Screen. Data for the cln2 rad14 strain (AID 165);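 further: 0% = growth equal to vehicle treated cultures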; details: S. cerevisiae cln2 rad14 strain, at 50.0 µM, stronger effect = higher value
Method in brief: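 Relative to vehicle controls, growth inhibition of compound-treated cln2 rad14 yeast was recorded.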

[5] = NCI Yeast Anticancer Drug Screen. Data for the bub3 strain (AID 167); details: S. cerevisiae bub3 mutant strain, at 50.0 µM, stronger effect = higher value
Method in brief: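 Screening used yeast with an engineered genetic alteration affecting cell cycle control. Compound-exposed cultures were compared with vehicle cultures, and reduced growth was taken as inhibition.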

[6] = NCI Yeast Anticancer Drug Screen. Data for the mlh1 rad18 strain (AID 175); details: S. cerevisiae mlh1 rad18 strain growth inhibition; at 50.0 µM; stronger effect = higher value
Method in brief: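 Test agents were incubated with a yeast strain of defined genotype (DNA damage repair defect). Inhibition of growth was derived by comparison with vehicle-exposed cultures.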

Measured: growth inhibition

C=CCCCCCCCCC(N)=O
inactive: [1] -12.6% | [2] -8.4% | [3] 4.15% | [4] -1.8% | [5] 13.2% | [6] -14.6%

C=CCOC(=O)OCCO
inactive: [1] 5.95% | [2] -0.55% | [3] -2.8% | [4] -34.5% | [5] -5.5% | [6] -15.9%

Cc1c(C)n(COCCO)c2ncnc(N)c12
inactive: [1] -14.2% | [2] -37.1% | [3] -23.6% | [4] 13.8% | [5] -12.6% | [6] -39%

CN(C)c1nc(O)cc(=O)[nH]1
inactive: [1] 5.05% | [2] -0.35% | [3] -6.6% | [4] -34.8% | [5] 8.3% | [6] 25.3%

CCCC(CCC)=C1C(=O)N=C(N)NC1=O
inactive: [1] -6.45% | [2] 4.9% | [3] -2.7% | [4] -9.05% | [5] -7.35% | [6] -16%

Nc1ccc(C(=O)O)cn1
inactive: [1] -20.4% | [2] -11.1% | [3] 29.6% | [4] -34.5% | [5] 9.95% | [6] -0.45%

CCCCN(CCOc1ccnc(=O)[nH]1)CC(C)C
inactive: [1] 6% | [2] 13.2% | [3] -3.2% | [4] -35.5% | [5] 11.3% | [6] -7.7%

COc1ccc(/C=N/NC(=O)CCCCCCCCC(=O)N/N=C/c2ccc(OC)c(OC)c2)cc1OC
inactive: [1] -26.4% | [2] -13.4% | [3] -23.4% | [4] -50.2% | [5] -0.75% | [6] -12.5%

Cc1c(Br)cc(Br)c(O)c1Br
inactive: [1] 37.3% | [2] 26.9% | [3] 23.7% | [4] -29.4% | [5] 9.1% | [6] 31.1%

COC(=O)/C(=N/NC(N)=O)C(C(=O)OC)C(=O)C(=O)Nc1ccc(Cl)cc1 (centres undefined)
inactive: [1] 1.4% | [2] -21.8% | [3] -16.9% | [4] 13.8% | [5] -14.4% | [6] -34.5%

NC(N)=NOCC(=O)O
inactive: [1] -7.2% | [2] -14.7% | [3] -8.85% | [4] -42.5% | [5] 3.95% | [6] -16.1%

O=C1C2CCOC2N=C2CCCN12 (centres undefined)
inactive: [1] -1.85% | [2] 5.55% | [3] -3.55% | [4] 1.65% | [5] -5.3% | [6] -11.1%

C[N+](C)(C)c1ccc2ccccc2n1
inactive: [1] -9.15% | [2] -1.6% | [3] -19.9% | [4] 1.15% | [5] -8.7% | [6] -2.7%

O=c1c2ccccc2nc(-c2ccccc2)n1-c1cc(C(F)(F)F)cc(C(F)(F)F)c1
inactive: [1] -20.5% | [2] -23% | [3] 7.85% | [4] 10.8% | [5] 4% | [6] 5.95%

[Cl][Sn]1([Cl])[CH2]CCCCCCCCCC[CH2][Sn]([Cl])([Cl])[CH2]CCCCCCCCCC[CH2]1
inactive: [1] -12.9% | [2] 1.2% | [3] 9.65% | [4] -12.7% | [5] -13.6% | [6] -25.5%

CCOC(=O)c1c(C)nc(C)nc1N
inactive: [1] 0.2% | [2] -2.5% | [3] -9.85% | [4] -41.5% | [5] -22.1% | [6] 2%

CN(C=O)C(C(=O)Nc1cccc2c(OC(=O)C(N(C)C=O)(N(C)C=O)N(C)C=O)c(N=Nc3ccc(S(=O)(=O)Nc4nccs4)cc3)cc(N=Nc3ccc(S(=O)(=O)Nc4nccs4)cc3)c12)(N(C)C=O)N(C)C=O (tested in a mixture with another compound)
inactive: [1] 60.1% | [2] 6.25% | [3] -6.25% | [4] -6.5% | [5] 16.9% | [6] 35.6%

CC(=O)C(CCN(C)C)c1ccc2c(c1)CCc1ccccc1-2 (centres undefined)
inactive: [1] 13.3% | [2] 5.65% | [3] 19.4% | [4] -8.45% | [5] 13.3% | [6] 27.6%

Nc1cc2c(cc1Br)-c1ccccc1C2Br (centres undefined)
inactive: [1] -6.35% | [2] -10.9% | [3] 3.7% | [4] 10.7% | [5] 1.25% | [6] 2.7%

CC1(C)OC2C3COc4nc5c(N)ncnc5n4C(O3)C2O1 (centres undefined)
inactive: [1] -6% | [2] -5.2% | [3] -8.85% | [4] -5.05% | [5] -8.1% | [6] -9.9%

CC(=O)OC/C=C(\C)CCC=C(C)C
inactive: [1] -21.6% | [2] -23.4% | [3] -12.2% | [4] -6.65% | [5] -0.55% | [6] -5.15%

Nc1c2c(nn1-c1ccccc1)C(=O)N(CCc1ccccc1)C2
inactive: [1] 0.25% | [2] 14.2% | [3] -6.05% | [4] -0.65% | [5] -3.25% | [6] -1.4%

NC(=O)c1ccc(NCC2=CC(=O)C=CC2=O)cc1
inactive: [1] -9.85% | [2] 3.25% | [3] -5.05% | [4] -2.6% | [5] -17.9% | [6] 16.8%

O=S=C(c1ccccc1)N1CCc2ccccc21
inactive: [1] 22.4% | [2] 3.75% | [3] 12.1% | [4] 7.15% | [5] 18.4% | [6] 22.7%

Clc1cccc(-c2nc3cccc4c3n2Cc2ncccc2-4)c1
inactive: [1] -47.8% | [2] -37% | [3] -42.5% | [4] -9.4% | [5] 0.65% | [6] -44.4%

COC(=O)C1C(C(=O)OC)C2N(c3ccccc3)C=NN2C1C(=O)c1ccccc1 (centres undefined)
inactive: [1] -62.2% | [2] -10.2% | [3] -16% | [4] -3.65% | [5] 5.05% | [6] -4.65%

Cn1c2cc3ccccc3cc2nc2cc3c(cc21)c(Cl)c(=O)c1ccccc13
inactive: [1] 10% | [2] -3% | [3] 12.8% | [4] 5.85% | [5] -4.45% | [6] -2.35%

O=S1(=O)c2ccccc2N2CCCc3cc(Cl)cc1c32
inactive: [1] -49.9% | [2] -23.1% | [3] -41.7% | [4] -3.35% | [5] -8.9% | [6] -4.15%

CCN(CC)c1ccc2c(c1)Oc1ccc(N(C(C)=O)c3ccccc3)cc1C21OC(=O)c2ccccc21 (centres undefined)
inactive: [1] 25.5% | [2] 13.1% | [3] 29.6% | [4] 31% | [5] 51.4% | [6] 19.2%

N#CCc1csc(-c2ccccc2)n1
inactive: [1] 26.6% | [2] 16.8% | [3] 6.2% | [4] 15.2% | [5] 1.55% | [6] 27%

N#Cc1c(-c2ccccc2)ssc1=S
inactive: [1] 31.4% | [2] 25.1% | [3] 50.4% | [4] -20.8% | [5] 11.8% | [6] 12.6%

COC1CCC2CC3(CCC2(C)C1O)OCCO3 (centres undefined)
inactive: [1] 1.25% | [2] 0.85% | [3] -1.45% | [4] -12.3% | [5] 26.1% | [6] -14.4%

CC(=O)C1C(=O)OC2C3C=CC(C3)C2C1=O (centres undefined)
inactive: [1] 14.9% | [2] 21.1% | [3] 0.9% | [4] -4.7% | [5] 20.1% | [6] 42.6%

O=c1c(-c2ccccc2)coc2ccccc12
inactive: [1] -9% | [2] 1.45% | [3] 8.15% | [4] -52% | [5] -14.3% | [6] 0.15%

C=C1CC/C=C(\C)C(=O)C(O)C2C1CC2(C)C (centres undefined)
active: [6] 78.8%
inactive: [1] 14.9% | [2] -13.7% | [3] 67.2% | [4] 16.4% | [5] 23.9%

Cc1ccc(O)c(C(C)(C)C)c1
inactive: [1] 14.9% | [2] -8% | [3] 20.4% | [4] 21.3% | [5] -0.65% | [6] 8.5%

CN1OC(CO)CC12C1CC3CC(C1)CC2C3 (centres undefined)
inactive: [1] -41% | [2] -19.1% | [3] -53.5% | [4] -3.4% | [5] -42.7% | [6] -53.8%

NC(=S)NCc1ccccc1C(O)c1ccccc1 (centres undefined)
inactive: [1] 18.8% | [2] 13.8% | [3] -0.75% | [4] 18.3% | [5] 18.5% | [6] 21.2%

COC(=O)C(=O)C(C(=O)C(=O)Nc1ccc(C)cc1C)c1nc2ccc(Cl)cc2[nH]c1=O (centres undefined)
inactive: [1] 4.35% | [2] -21.6% | [3] 9.2% | [4] -23.6% | [5] -22.4% | [6] 7.45%

CC(=O)CSCc1ccccn1
inactive: [1] 5.05% | [2] 15% | [3] -18.6% | [4] 10.2% | [6] -1.9%

NC(=O)C(=O)C(c1ccccc1)c1ccccc1
inactive: [1] 0.3% | [2] 4.55% | [3] -1.1% | [4] -4.05% | [6] -8.35%

N#CC1=C(N)C(c2ccccc2)(c2ccccc2)CC1
inactive: [1] 30.4% | [2] 29.6% | [3] 8.15% | [4] -0.45% | [6] 35.7%
